Source: PubChem BioAssay AID2073 (Sanford-Burnham Center for Chemical Genomics, 2009)
The campaign covered roughly 290,000 compounds. About 570 (0.2%) were called active. Roughly 1% stayed inconclusive and do not appear here. Cut-off read from the data, not from the text of the source: active = inhibition mostly above about 51% (no sharp cut-off); inconclusive = no clear call, values can overlap the other calls; inactive = mostly below about 53%. The list comes from a sample in which actives are over-represented; it also holds similar structures and randomly drawn compounds.

Molecular target: Voltage-dependent N-type calcium channel subunit alpha-1B (Homo sapiens) (UniProt Q00975)
Assay: inhibitors of Mint1-CaV2.2 protein interaction, biochemical, HTRF (AID 2073)
Details: at 20 µM, stronger effect = higher value
[1] = measured here: average of repeat tests

Sequence of Voltage-dependent N-type calcium channel subunit alpha-1B (Homo sapiens) (Q00975 whole entry, looked up): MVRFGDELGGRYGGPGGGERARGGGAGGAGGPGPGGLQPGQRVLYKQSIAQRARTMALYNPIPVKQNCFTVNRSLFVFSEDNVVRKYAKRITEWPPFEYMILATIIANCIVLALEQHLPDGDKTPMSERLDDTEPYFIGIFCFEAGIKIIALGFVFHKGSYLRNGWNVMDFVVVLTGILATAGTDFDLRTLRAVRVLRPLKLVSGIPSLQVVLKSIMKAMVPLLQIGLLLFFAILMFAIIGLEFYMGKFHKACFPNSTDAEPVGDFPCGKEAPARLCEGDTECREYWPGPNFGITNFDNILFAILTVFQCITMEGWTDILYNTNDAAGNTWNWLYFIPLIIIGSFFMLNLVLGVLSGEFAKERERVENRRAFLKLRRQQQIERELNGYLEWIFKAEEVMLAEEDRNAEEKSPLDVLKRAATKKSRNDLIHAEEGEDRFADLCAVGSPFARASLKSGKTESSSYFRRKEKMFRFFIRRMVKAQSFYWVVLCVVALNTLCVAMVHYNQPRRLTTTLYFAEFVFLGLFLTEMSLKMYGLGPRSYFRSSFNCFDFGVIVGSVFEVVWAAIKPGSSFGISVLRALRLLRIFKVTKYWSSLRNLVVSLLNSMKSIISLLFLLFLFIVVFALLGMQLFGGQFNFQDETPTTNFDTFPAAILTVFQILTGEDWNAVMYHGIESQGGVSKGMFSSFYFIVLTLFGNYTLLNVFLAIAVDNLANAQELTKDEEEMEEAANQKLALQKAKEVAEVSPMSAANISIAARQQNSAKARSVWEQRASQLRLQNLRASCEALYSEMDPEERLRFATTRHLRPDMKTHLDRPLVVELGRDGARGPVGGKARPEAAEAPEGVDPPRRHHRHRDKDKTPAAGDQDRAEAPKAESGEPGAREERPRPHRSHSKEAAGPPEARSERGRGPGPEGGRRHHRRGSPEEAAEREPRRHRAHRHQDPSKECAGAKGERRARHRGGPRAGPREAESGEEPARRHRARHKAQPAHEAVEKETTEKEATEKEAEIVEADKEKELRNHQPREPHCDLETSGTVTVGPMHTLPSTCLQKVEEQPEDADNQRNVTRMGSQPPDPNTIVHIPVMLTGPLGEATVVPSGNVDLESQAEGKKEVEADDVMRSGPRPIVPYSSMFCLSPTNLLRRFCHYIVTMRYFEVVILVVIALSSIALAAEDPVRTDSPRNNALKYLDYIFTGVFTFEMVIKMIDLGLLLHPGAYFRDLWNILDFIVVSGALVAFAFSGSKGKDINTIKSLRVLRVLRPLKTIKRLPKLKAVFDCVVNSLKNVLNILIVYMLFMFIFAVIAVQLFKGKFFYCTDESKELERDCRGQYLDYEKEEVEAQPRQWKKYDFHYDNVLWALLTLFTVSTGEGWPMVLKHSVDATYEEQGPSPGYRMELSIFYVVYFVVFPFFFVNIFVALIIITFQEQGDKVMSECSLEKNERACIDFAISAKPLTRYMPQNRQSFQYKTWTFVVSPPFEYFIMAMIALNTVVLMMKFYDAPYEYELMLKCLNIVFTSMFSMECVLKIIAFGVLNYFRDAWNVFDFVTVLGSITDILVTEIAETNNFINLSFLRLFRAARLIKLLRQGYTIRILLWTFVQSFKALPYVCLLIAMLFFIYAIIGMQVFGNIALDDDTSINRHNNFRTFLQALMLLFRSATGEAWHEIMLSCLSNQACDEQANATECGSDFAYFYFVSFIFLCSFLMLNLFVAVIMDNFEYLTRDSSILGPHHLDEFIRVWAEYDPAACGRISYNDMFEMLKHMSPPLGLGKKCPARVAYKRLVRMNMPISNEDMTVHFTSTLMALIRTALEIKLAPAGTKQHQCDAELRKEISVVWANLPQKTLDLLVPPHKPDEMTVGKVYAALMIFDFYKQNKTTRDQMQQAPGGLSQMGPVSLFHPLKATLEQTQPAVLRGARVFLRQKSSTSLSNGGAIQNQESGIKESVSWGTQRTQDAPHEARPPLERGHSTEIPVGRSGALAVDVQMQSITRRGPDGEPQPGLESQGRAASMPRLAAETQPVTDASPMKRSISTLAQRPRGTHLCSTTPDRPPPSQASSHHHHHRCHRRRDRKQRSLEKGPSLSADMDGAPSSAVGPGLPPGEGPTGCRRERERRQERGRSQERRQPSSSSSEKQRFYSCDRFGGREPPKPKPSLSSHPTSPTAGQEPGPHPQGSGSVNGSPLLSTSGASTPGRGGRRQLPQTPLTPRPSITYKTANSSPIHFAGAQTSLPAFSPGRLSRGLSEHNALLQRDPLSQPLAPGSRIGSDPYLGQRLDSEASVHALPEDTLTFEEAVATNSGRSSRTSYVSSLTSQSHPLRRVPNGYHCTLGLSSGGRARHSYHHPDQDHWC

| SMILES | inhibition | inhibition [1] [%] |
| --- | --- | --- |
| Cc1ccc(N=c2sc(C)c(C)n2C)cc1 | -35.3% (inactive) | – |
| CCn1ncc(C2=NOC(C(=O)N3CCC(C(N)=O)CC3)C2)c1C (stereo not drawn) | 2.8% (inactive) | – |
| CN(Cc1c(C(=O)N2CCCCCCC2)nc2ccc(Cl)cn12)C1CCOC1 (stereo not drawn) | -10% (inactive) | – |
| COc1ccc(CCNC(=O)C2CC(c3cc(C(F)(F)F)cc(C(F)(F)F)c3)=NO2)cc1 (stereo not drawn) | 0.2% (inactive) | – |
| COc1ccc(NC(=O)Nc2nnc(-c3ccncc3)s2)cc1 | 3.4% (inactive) | – |
| CCOC(=O)C1=C(Cc2ccc(OC)cc2)C(=O)c2ccccc2C1=O | 61.9% (active) | – |
| N#Cc1c(-c2ccccc2)cc(-c2ccco2)c(C#N)c1N | 53.5% (active) | – |
| COc1ccc(C2(C)NC(=O)N(CC(=O)Nc3ccc(S(=O)(=O)N4CCCC4)cc3)C2=O)cc1 (stereo not drawn) | 4.9% (inactive) | – |
| O=S(=O)(NC1=NCCCCC1)c1ccccc1Cl | 7.5% (inactive) | – |
| COC(c1ccccc1)c1nnc(CCC(=O)NCc2cccc(-n3cccn3)c2)o1 (stereo not drawn) | 10.4% (inactive) | – |
| COc1ccc2nc3cccc(OC)c3nc2c1 | 61.8% (active) | – |
| Cc1cc(C)cc(NC(=S)Nc2cccc3cnccc23)c1 | 16.7% (inactive) | – |
| Brc1ccc(/C=C/C=N/Nc2nc3ccccc3s2)cc1 | 5.3% (inactive) | – |
| O=C(/C=C/c1ccc(Br)o1)NCc1ccccc1 | 76.8% (inactive) | 13.4 |
| O=C(Nc1ccc2c(c1)nc1n2CCN(C2CCCCC2)C1)NC1CCCCC1 | 11.3% (inactive) | – |
| CCOC(=O)C(O)(CC(=O)c1ccc(OC)cc1)C(F)(F)F (stereo not drawn) | -6.5% (inactive) | – |
| Fc1cccc(Cl)c1CNn1cn[nH]c1=S | -3% (inactive) | – |
| NNC(=O)c1oc2nc(-c3ccco3)cc(-c3ccco3)c2c1N | 59.1% (active) | – |
| COc1ccc(NC(=O)c2cc3c(CO)cnc(C)c3oc2=Nc2cccc(F)c2)c(OC)c1 | 11.2% (inactive) | – |
| CNC(=S)/N=C(/Nc1ccccc1)c1ccccc1 | 59.9% (active) | – |
| O=C(CC1C(=O)NCCN1Cc1cccc(F)c1)NCCCOc1cccnc1 (stereo not drawn) | 0.9% (inactive) | – |
| COc1ccccc1N(CC(=O)N(CC(C)C)CC(C)C)S(=O)(=O)c1cccs1 | -4.4% (inactive) | – |
| CCOc1ccc(/C=c2\sc3nc(-c4ccco4)nn3c2=O)cc1OCC | 31.7% (inactive) | – |

| SMILES | inhibition | inhibition [1] [%] |
| --- | --- | --- |
| Cc1nc2c(c(=O)n1Cc1ccco1)c1nc3ccccc3nc1n2Cc1ccccc1 | 50.6% (active) | – |
| CC1(C)CC(=O)C=C(NNC(=O)C2CCCCC2)C1 | 1.6% (inactive) | – |
| CCN(CC)S(=O)(=O)c1ccc(C(=O)Nc2ccc3c(c2)OCO3)cc1 | 9.9% (inactive) | – |
| O=C(Nc1ccc2c(c1)OCCO2)c1cccc(Br)c1 | -4.4% (inactive) | – |
| COc1ccc(/C=C/c2ccc3c(Br)ccc(O)c3n2)cc1 | 32.5% (inactive) | – |
| COc1ccc2nc3ccccc3nc2c1 | 23.5% (inactive) | – |
| CCCNC(=O)Cn1sc2nc(C)cc(C)c2c1=O | 88.4% (active) | – |
| O=C(/C=C/c1ccc2c(c1)OCO2)Nc1nc(-c2ccc(F)cc2F)cs1 | 9.1% (inactive) | – |
| COc1ccc(S(=O)(=O)Nc2ccccc2Cl)cc1NC(C)=O | 1.4% (inactive) | – |
| Cc1cc([N+](=O)[O-])c2c(c1C)C1C=CCC1C(c1ccccn1)N2 (stereo not drawn) | 42.9% (inactive) | – |
| NC1=NC[C@@H](Cc2ccc(O)cc2)N1CCc1cccc(F)c1 | 16.7% (inactive) | – |
| N/C(Cc1ccc(Cl)cc1Cl)=N\OC(=O)c1ccc(Br)o1 | 7.7% (inactive) | – |
| CSc1nc(-c2ccco2)cc(-c2ccccc2)c1C#N | 15.4% (inactive) | – |
| CC1=NN(C(N)=S)C(=O)C1N=Nc1c(Cl)cc([N+](=O)[O-])cc1Cl (stereo not drawn) | -6.1% (inactive) | – |
| COc1ccc(C2N(C(=O)c3ccccc3)CCN2C(=O)c2ccc(C)cc2)cc1 (stereo not drawn) | -6.5% (inactive) | – |
| Oc1ccc(N=C/C=C/c2cccc(Br)c2)cc1-c1nc2ccccc2s1 | 66.6% (inactive) | 5 |
| O=C(CN1C2CCCC1CC(NC(=O)c1ccccc1)C2)Nc1ccccc1 (stereo not drawn) | 8.3% (inactive) | – |
| O=C1C(Cl)=C(NC(=O)c2ccccc2)C(=O)C(Cl)=C1NC(=O)c1ccccc1 | 81.8% (active) | – |
| O=[N+]([O-])C(=c1ccc2c(c1)N1C3=C(CCCC3)CC3CCCCC31N=2)[N+](=O)[O-] (stereo not drawn) | 51.6% (active) | 92.8 |
| CC(C)CNc1nc(Oc2ccc(=O)[nH]n2)nc(N2CCOCC2)n1 | -12.9% (inactive) | – |
| Cn1c(N)c(C(=O)COC(=O)c2cc(-c3ccco3)nc3ccccc23)c(=O)n(C)c1=O | 50.3% (inactive) | 29.1 |
| Cc1oc(-c2ccccc2Cl)nc1CS(=O)CC(=O)NCc1ccco1 (stereo not drawn) | 19.1% (inactive) | – |
| CCCCc1cc(=O)oc2cc(OCC(=O)N3CCC(C(N)=O)CC3)ccc12 | 8.7% (inactive) | – |

| SMILES | inhibition | inhibition [1] [%] |
| --- | --- | --- |
| CC1(c2ccccc2)NC(=O)N(Cc2ccc([N+](=O)[O-])cc2)C1=O (stereo not drawn) | -5.3% (inactive) | – |
| COc1ccc2[nH]c(=O)c(CN(Cc3nnnn3Cc3ccco3)C3CCCCC3)cc2c1 | 1.1% (inactive) | – |
| Cc1ccnc(NS(=O)(=O)c2ccc(NC(=O)C3CCCO3)cc2)n1 (stereo not drawn) | -3% (inactive) | – |
| COc1ccccc1N1CSC2=C(C#N)C(c3ccc(SC)cc3)CC(=O)N2C1 (stereo not drawn) | 81.5% (active) | – |
| O=C(COc1ccccc1[N+](=O)[O-])N/N=C/C=C/c1ccco1 | 4.5% (inactive) | – |
| Cc1sc(NC(=O)CN(Cc2ccc(F)cc2)C(=O)C(C)C)c(C(N)=O)c1C | -9.6% (inactive) | – |
| COc1cccc(C(=O)NC2CC3CCCC(C2)N3CC(=O)Nc2ccccc2)c1 (stereo not drawn) | 55% (active) | – |
| CCc1nnc(N/N=C/c2c(Cl)cccc2Cl)n1N | -7.9% (inactive) | – |
| O=C(CSc1nnc(-c2ccco2)n1-c1ccccc1)NCC1CCCO1 (stereo not drawn) | 9.9% (inactive) | – |
| O=C(CSc1nc2ccccc2c(=O)[nH]1)Nc1ccccc1O | -8.6% (inactive) | – |
| Clc1ss/c(=N\c2ccccn2)c1Cl | 6.4% (inactive) | – |
| COc1c(S(=O)(=O)NCCCn2ccnc2)ccc(Cl)c1Cl | -0.3% (inactive) | – |
| COCCn1c(SCc2cccnc2)nnc1-c1c[nH]c2ccccc12 | -0.4% (inactive) | – |
| O=S(=O)(Nc1cc(Sc2ncn[nH]2)c(O)c2ccccc12)c1ccccc1 | 56.7% (inactive) | -21.5 |
| O=C(Cn1c(=O)sc2ccccc21)Nc1ccc(S(=O)(=O)N2CCCCC2)cc1 | 18% (inactive) | – |
| COc1cc(C(=O)N/N=C/c2sc(N3CCOCC3)nc2-c2ccccc2)cc(OC)c1OC | 4.4% (inactive) | – |
| CC(C)C(=O)N1CCN(c2ccc(NC(=O)c3cccs3)cc2Cl)CC1 | 0.8% (inactive) | – |
| Nc1ccc(-c2nc3ccccc3[nH]2)cc1 | 5.5% (inactive) | – |
| Cc1ccc2c(c1)C1C=CCC1C(C(=O)O)N2 (stereo not drawn) | 39.2% (inactive) | – |
| O=S1(=O)CCC(n2nccc2-c2ccccc2)C1 (stereo not drawn) | -2.9% (inactive) | – |
| CCCCOC(=O)Nc1nnc(CC)s1 | 3.8% (inactive) | – |
| O=C1N/C(=C/c2ccc(N3CCOCC3)o2)C(=O)N1c1cccc(Cl)c1 | 58.7% (active) | – |
| Cc1ccc(N=C2NC(=O)/C(=C/C=C/c3ccco3)S2)cc1 | 36.2% (inactive) | – |

| SMILES | inhibition | inhibition [1] [%] |
| --- | --- | --- |
| COc1ccc(/C=C2/SC(=O)N(CCC(=O)Nc3ccc(S(=O)(=O)Nc4nccs4)cc3)C2=O)cc1 | 53% (active) | – |
| O=C(NCCO)c1cccc(Nc2nc(-c3ccccc3)c3cc(Cl)ccc3n2)c1 | 11.1% (inactive) | – |
| Cc1cc(C)c2nc(NC(=O)c3cccc(S(=O)(=O)N4CCc5ccccc54)c3)sc2c1 | 6.3% (inactive) | – |
| O=c1c2c([N+](=O)[O-])cc([N+](=O)[O-])cc2sn1Cc1ccccc1 | 43.2% (inactive) | – |
| CCOC(=O)C1=C(O)c2ccccc2C(=O)/C1=C\c1ccc(C)cc1 | 49.4% (inactive) | – |
| COC(=O)N1CC(c2ccccc2)CC1=O (stereo not drawn) | -7.4% (inactive) | – |
| Cc1ccc(Nc2nc(=O)c3cccnc3s2)c(Br)c1 | -13% (inactive) | – |
| O=c1[nH]c(C2CCCN(S(=O)(=O)c3ccc(F)cc3)C2)nc2c1nnn2Cc1ccccc1 (stereo not drawn) | -1% (inactive) | – |
| FC(F)(F)c1ccccc1Nc1nccs1 | -8.5% (inactive) | – |
| O=C(c1ccc2nc(-c3ccco3)c(-c3ccco3)nc2c1)N1CCN(c2ccccc2)CC1 | 47.9% (inactive) | – |
| CCN(CC)S(=O)(=O)c1cc(C(=O)OCC(=O)Nc2cccc(Br)c2)ccc1F | -2.8% (inactive) | – |
| Cn1c(N)c(C(=O)COC(=O)c2cc(-c3ccccc3)nc3ccccc23)c(=O)n(Cc2ccccc2)c1=O | 21.7% (inactive) | – |
| O=[N+]([O-])c1ccc(N/N=C/c2sc(N3CCOCC3)nc2-c2ccccc2)c(S(=O)(=O)Nc2ccc(Cl)cc2)c1 | 67.1% (active) | – |
| CCOC(=O)c1cc2c(N)c(C(=O)c3cc(C#N)c(SC)nc3C)sc2nc1C | 8.2% (inactive) | – |
| O=C(Nc1nc(-c2cccnc2)cs1)c1ccc([N+](=O)[O-])cc1 | 19% (inactive) | – |
| COc1ccc(OC)c(C(=O)NC(CC(N)=O)c2ccc(NCC3CC3)c([N+](=O)[O-])c2)c1 (stereo not drawn) | -4.2% (inactive) | – |
| FC(F)(F)Oc1ccc(NC(=S)NCCCN2CCOCC2)cc1 | -16.9% (inactive) | – |
| Nc1c(C(=O)Nc2ccccc2)sc2nc3c(c(-c4ccco4)c12)CCCC3 | 2.1% (inactive) | – |
| COc1ccc(C2CC(=O)N3CN(Cc4ccco4)CSC3=C2C#N)cc1 (stereo not drawn) | 76.3% (inactive) | 19.2 |
| Nc1nc2c(s1)CCc1ccccc1-2 | -30.6% (inactive) | – |
| O=C(OCc1nnc(-c2ccc(Cl)cc2)o1)c1ccncc1 | 7.7% (inactive) | – |
| O=C1NC(=Nc2ccccc2)/C(=C/c2ccco2)S1 | 24.1% (inactive) | – |
| CCCn1cnc2cc(NC(=O)c3ccco3)ccc21 | 10.4% (inactive) | – |
